High-throughput results: PubChem, National Center for Advancing Translational Sciences (NCATS)
PLK1 PBD inh – inhibitors of human PLK1 polo-box domain binding | Plk1 PBD binding of FITC phosphopeptide, fluorescence polarization | Potency, µM, actives largely listed as inhibitors | 360,000 tested, 2.8% active | AID 720504; note: series mostly up to about 57 µM; nearly all actives have a fitted effect of over 65% in size
Target sequence (P53350 whole entry, looked up, the tested form may be a part): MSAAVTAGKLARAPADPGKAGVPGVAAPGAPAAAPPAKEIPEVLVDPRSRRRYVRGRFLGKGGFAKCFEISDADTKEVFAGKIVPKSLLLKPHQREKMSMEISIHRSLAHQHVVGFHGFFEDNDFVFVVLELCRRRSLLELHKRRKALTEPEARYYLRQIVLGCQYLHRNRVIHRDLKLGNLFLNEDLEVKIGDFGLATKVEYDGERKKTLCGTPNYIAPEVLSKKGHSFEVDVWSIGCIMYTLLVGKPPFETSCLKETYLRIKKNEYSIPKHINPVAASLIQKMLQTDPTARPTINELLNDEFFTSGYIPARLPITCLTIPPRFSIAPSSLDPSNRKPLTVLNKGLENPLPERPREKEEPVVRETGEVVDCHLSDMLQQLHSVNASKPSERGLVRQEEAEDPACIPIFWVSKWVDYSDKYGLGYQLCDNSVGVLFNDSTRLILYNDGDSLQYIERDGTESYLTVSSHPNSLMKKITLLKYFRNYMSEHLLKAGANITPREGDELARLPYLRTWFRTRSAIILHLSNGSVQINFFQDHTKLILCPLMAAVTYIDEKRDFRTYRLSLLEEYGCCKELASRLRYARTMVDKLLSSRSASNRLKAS
VDR inhibitor – vitamin D3 receptor (human) inhibition; P11473; VDR-SRC2-3 peptide fluorescence polarization, 2 h; Potency, µM, actives largely listed as inhibitors; 400,000 tested, 0.93% active; AID 504847
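Signal is fluorescence polarization, reporting how far test compounds block the interaction of VDR with the SRC2-3 coregulator peptide after a 2 h room-temperature incubation.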
Sfp PPTase inh – blocks B. subtilis Sfp PPTase activity; Q9F4F7; Biochemical Sfp PPTase activity, qHTS; Potency, µM, hits mostly inhibitors; 310,000 tested, 3.5% active; AID 1490;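 note: the enzyme is Sfp with the accession as filed and its product quenches rhodamine fluorescence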
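With Hepes-Na pH 7.6 buffer containing 10 mM MgCl2, Sfp (15 nM) modified BHQ-2-YbbR (12.5 uM) using rhodamine-CoA (5 uM). Two reads 30 minutes apart at 525/598 nm yielded each well's rate.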
G9a block – blocks human histone lysine methyltransferase G9a; G9a H3K9 monomethylation, AlphaScreen, 2 h; Potency, µM (titrated, usually from 102 µM), most hits filed as inhibitors; 350,000 tested, 8.8% active; AID 504332; note: nearly all actives have a fitted effect of over 75% in size
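AlphaScreen read-out: biotin-H3K9 peptide (500 nM) methylation by 20 nM enzyme with 20 uM SAM, 2 h at room temperature after 15 min compound preincubation; anti-monomethyl H3K9 antibody plus donor/acceptor beads, 10 min dark.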
CCT chaperon mod – cytosolic chaperonin activity modulation. 360,000 tested, 0.3% active. purified chaperonin ATPase assay, HTRF ADP detection, 30 min. AID 651819. activity change, % (concentration not given with the values), hits read low; in the data active = activity change below about -30%
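Nucleotide hydrolysis assay: TRiC at 20–40 nM final (set by batch activity) with 10 uM ATP, 30 min at 37 °C, in presence of 76 uM compound. Detection by competitive ADP HTRF, 30 min ambient.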
MmCpn inh – blocks the Methanococcus maripaludis chaperonin Mm-Cpn | Potency, µM (highest dose often 76.9 µM), most hits filed as inhibitors | purified Mm-Cpn ATPase, ADP Transcreener TR-FRET | 330,000 tested, 0.031% active; note: nearly all actives have a fitted effect of over 80% in size
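Eu-cryptate anti-ADP/ADP-d2 competition gives a ratio inversely related to ADP. Enzyme at 25 nM was pre-exposed to compound for 10 min, then given 10 uM ATP for 30 min, 37°C throughout.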
Numbers stand for hits; 0 = inactive; ? = inconclusive; - = not tested or not shown; ! = not active in a repeat; [ ] = dose if it differs, or a comment. The list is not random: actives were taken first. Their share in the collection is about 10%. Unless noted, calls come from the whole dose curve; as a rule, active = well fitted curve in the direction sought with a large enough effect; inconclusive = small, poorly fitted or top-dose-only effect, or another doubt; inactive = no such curve, though single readings can be large; an effect the other way counts as inactive or inconclusive.

SMILES	PLK1 PBD inh	VDR inhibitor	Sfp PPTase inh	G9a block	CCT chaperon mod	MmCpn inh
CCOC(=O)c1cnc(N2CCN(c3ccc(C)cc3C)CC2)c2ccccc12	-	0	-	0	-	-
CC(C)NC(=S)NC(=O)c1ccc(-c2ccccc2)cc1	0	0	0	39.8µM	0	0
Cc1ccc(Cl)cc1NC(=O)c1ccc2nc(CCc3ccccc3)oc2c1	-	0	-	0	-	-
CCC(=O)N1CCc2cc(S(=O)(=O)NCCC(=O)Nc3cccc(SC)c3)ccc21	-	0	-	0	-	-
COc1ccc(N2CCN(C(=O)Cc3ccc(C)cc3)CC2)cc1	0	0	0	71µM	0	0
COC(=O)Cc1[nH]n(-c2nc3ccccc3s2)c(=O)c1C(C)=Nc1ccc(Cl)cc1	0	0	79µM	0	0	0
O=C(CSc1nc2c(c(=O)n1-c1ccccc1)SCC2)N1CCN(c2ccccc2)CC1	0	0	0	45µM	0	0
Cc1cc(C)cc(NC(=S)N(CCN2CCCCC2)Cc2ccco2)c1	0	0	0	0	0	0
O=C(CNS(=O)(=O)c1ccccc1)NCc1ccco1	0	0	0	79.4µM	0	0
CCCCNc1nc(C)nc2c1nc(-c1ccccc1)n2CC(C)(C)CN(C)C	-	-	0	-	-	-
COc1cccc(C2C(C#N)=C(C)NC3=C2C(=O)CC(C)(C)C3)c1 (configuration not stated)	0	0	0	0	0	0
CN1CCc2nc(SCC(=O)Nc3ccc(F)cc3)c(C#N)cc2C1	-	-	0	6.3µM	-	0
O=C(Nc1nc2ccccc2[nH]1)c1cccc(Cl)c1	0	0	0	-	0	0
Cc1nnc(NC(=O)CSc2nnc(Cc3cccn3C)n2CCc2ccccc2)s1	0	0	0	?	0	0
CCCn1c(CN2CCN(C(=O)c3ccco3)CC2)nc2cc(S(=O)(=O)N(C)C)ccc21	0	0	-	40µM	0	0
COc1ccc(CCNC(=O)CSC(=O)c2ccccc2)cc1OC	21µM	?	45µM	18µM	0	0
CCCCC1=CC2=C(c3ccco3)C(=O)C(C)(OC(=O)c3ccc(OC)cc3)C(=O)C2=CN1CC(C)C (configuration not stated)	0	?	3.55µM!	?	0	0
CC(=O)OC1CC[C@@]2(C)C(=CC[C@H]3[C@@H]4CC[C@H](C(C)=O)[C@@]4(C)CC[C@@H]32)C1 (some centres not stated)	-	0	0	-	-	-
Cc1cc(C(=O)O)ccc1-c1ccc(/C=C2\NC(=O)N(Cc3ccccc3Cl)C2=O)o1	17µM	?	13µM	25µM	0	0
COc1ccc(CCNc2nc(-c3sc(C)nc3C)cs2)cc1OC	0	0	45µM	10µM	0	0
O=C1NCN(c2ccccc2)C12CCN(CCCC(c1ccc(F)cc1)c1ccc(F)cc1)CC2	0	0	79µM!	10µM	0	0
CCN(C(=O)CN(C)S(=O)(=O)c1ccc2c(c1)c(=O)n(C)c(=O)n2C)c1ccc(OC)cc1	-	0	-	0	-	-
CCC(C)NCCOCCSc1ccc(Cl)cc1 (configuration not stated)	0	0	0	8.9µM	0	0
CCN(CC)CCN(C(=O)c1ccc2c(c1)CCCC2)c1nc2ccc(C)cc2s1	0	0	?	?	0	0
CCCN1CCC(=O)N([C@H](COc2ccccc2)c2ccccc2)CC1	0	0	0	40µM	0	0
SMILES	PLK1 PBD inh	VDR inhibitor	Sfp PPTase inh	G9a block	CCT chaperon mod	MmCpn inh
Cc1cc(O)c(/C=N/Nc2ccc(F)cc2)c(=O)o1	0	0	79µM	4.5µM	0	0
COc1cccc(N2C(=O)C3CCCN3C2=S)c1 (configuration not stated)	13µM	0	0	?	0	0
Cc1ccc(CNC(=O)c2cc3cc(C)ccc3n2C)cc1	-	0	-	?	-	-
CC(C)(C)c1cc(=O)n2c(C#N)c(C#N)nc2[nH]1	0	0	0	0	0	0
CCOc1ccc2c(c1)c(=O)c(C(=O)c1ccc(CC)cc1)cn2CC(=O)Nc1cccc(Cl)c1	-	0	-	0	-	-
Cn1c(C(=O)NCCN2CCc3ccccc3C2)cc2c(=O)n(C)c3ccccc3c21	0	0	0	45µM	0	0
COc1cc(CNc2ccccc2SC)ccc1O	?	0	79.4µM	?	0	0
Cc1c(SCCO)c(=O)[nH]c2cc3c(cc12)OCO3	0	0	0	50.1µM	0	0
COc1cc2c(cc1OC)C(/C=C/c1ccc(OC)c(OC)c1OC)=NCC2	-	50µM	?	-	-	-
CC(C)c1ccc2[nH]c(O)c(N=NC(=O)c3cccc(S(=O)(=O)Nc4ccccc4Cl)c3)c2c1	0	0	0	0	0	0
O=C(NCc1ccc(F)cc1)c1ccc(CSCc2cccc(Cl)c2)o1	-	0	-	0	-	-
COC(=O)c1nn(-c2ccc(OC)cc2)c(=O)cc1NN	0	0	0	45µM	0	0
Cc1ccccc1-c1nc2c3ccccc3nc(=S)n2[nH]1	0	0	0	0	0	0
CNC(=S)/N=C(\Nc1ccc(C)cc1)c1ccccc1	0	0	7.08µM	-	0	0
Cc1ccc(S(=O)(=O)Nc2ccc3c(c2)ncn3C(C)(C)C)cc1	0	0	0	0	0	0
CCn1c(SCC(=O)Nc2ccc(C)cc2)nnc1-c1ccccn1	0	0	?	50µM	0	0
CCCCNC(=O)c1ccc(Cn2c(=S)[nH]c3c([nH]c4ccc(OC)cc43)c2=O)cc1	0	0	0	0	0	0
COc1cc(OC)c(NC(=O)CSc2nc3ccncc3[nH]2)cc1Cl	-	0	-	0	-	0
CCCCCCCn1c2c(c(=N)c3ccccc31)CCC2	0	0	50.1µM	-	0	0
CCOC(=O)c1[nH]c2ccccc2c1NC(=O)c1ccccc1OC	-	0	-	?	-	-
CCc1cccc(OCCCCNCCOC)c1	0	0	0	7.9µM	0	0
Cc1ccc(C2C(=O)N(C3CCCCCC3)CC(=O)N2C(C)C)cc1 (configuration not stated)	-	0	-	0	-	-
Cc1ccc(NC(=O)CCS(=O)(=O)c2cc(Br)cc3c2N(C(=O)C2CC2)CC3)cc1	-	0	-	0	-	-
Cc1ccc(-n2c(C3CC3c3ccc(Cl)cc3)n[nH]c2=S)cc1 (configuration not stated)	0	0	0	2µM	0	0
